Screening data deposited in PubChem by National Center for Advancing Translational Sciences (NCATS).
IL-1B inflam inh – inflammasome signaling inhibition, IL-1 beta readout. THP-1 LPS/ATP IL-1B secretion, AlphaLISA, 16 h; hits give low values. 4.7% of 360,000 active. activity change, % at 57.5 µM; in the data active = activity change below about -50%; inconclusive = mostly about -30% to -49%
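Secreted IL-1B measured by AlphaLISA bead assay after 16 h compound exposure of THP-1 cells; compounds (final up to 57.5 uM) added 1 h before LPS (250 ng/mL) and ATP (1.25 mM) stimulation; lower signal means less secretion.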
ATXN2 expr inh – reduces ATXN2 reporter expression in HEK-293 cells; HEK-293 ATXN2-luciferase reporter, luminescence, 24 h; Potency, µM (titrated, usually from 57 µM), most hits filed as inhibitors; 0.72% of 360,000 active; AID 1745845; also: nearly all actives have a fitted effect of over 55% in size
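ATXN2-luciferase reporter cells (luciferase flanked by upstream and downstream ATXN2 gene portions) were treated 24 h at 37 °C with compounds at up to 57 uM. SteadyGlo luminescence gave expression; GF-AFC fluorescence gave viability.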
ATXN viability – reduces viability in counter-screen for ATXN expression inhibitors | S2 cells (HEK-293 line with an ATXN2-luciferase reporter) viability, CellTiter-Fluor protease fluorescence, 24 h | Potency, µM (titrated, usually from 56.7 µM), hits mostly cytotoxic | 0.49% of 400,000 active | AID 651635; also: nearly all actives have a fitted effect of over 40% in size
USP1-UAF1 inh – USP1/UAF1 (human) deubiquitinase inhibition. recombinant USP1/UAF1, Ub-Rhodamine cleavage fluorescence. 0.23% of 390,000 active. O94782. Potency, µM (highest dose often 57.1 µM), actives largely listed as inhibitors; also: nearly all actives have a fitted effect of over 60% in size
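USP1/UAF1 complex (1 nM) preincubated 15 min at room temperature with compound, then Ub-Rho substrate (150 nM final) added. Kinetic fluorescence at 480/540 nm over 6 reads at 60 s intervals; 50 mM HEPES pH 7.8, 0.5 mM EDTA, 0.1 mg/ml BSA, 1 mM TCEP, 0.01% Tween-20.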
USP2a inh – blocks human ubiquitin-specific protease USP2a. O75604. USP2 core, Ub-CHOP2 coupled fluorogenic reporter, 485/531. Potency, µM (highest dose often 38.3 µM), hits mostly inhibitors. 0.01% of 330,000 active
Target sequence (O75604 whole entry, looked up): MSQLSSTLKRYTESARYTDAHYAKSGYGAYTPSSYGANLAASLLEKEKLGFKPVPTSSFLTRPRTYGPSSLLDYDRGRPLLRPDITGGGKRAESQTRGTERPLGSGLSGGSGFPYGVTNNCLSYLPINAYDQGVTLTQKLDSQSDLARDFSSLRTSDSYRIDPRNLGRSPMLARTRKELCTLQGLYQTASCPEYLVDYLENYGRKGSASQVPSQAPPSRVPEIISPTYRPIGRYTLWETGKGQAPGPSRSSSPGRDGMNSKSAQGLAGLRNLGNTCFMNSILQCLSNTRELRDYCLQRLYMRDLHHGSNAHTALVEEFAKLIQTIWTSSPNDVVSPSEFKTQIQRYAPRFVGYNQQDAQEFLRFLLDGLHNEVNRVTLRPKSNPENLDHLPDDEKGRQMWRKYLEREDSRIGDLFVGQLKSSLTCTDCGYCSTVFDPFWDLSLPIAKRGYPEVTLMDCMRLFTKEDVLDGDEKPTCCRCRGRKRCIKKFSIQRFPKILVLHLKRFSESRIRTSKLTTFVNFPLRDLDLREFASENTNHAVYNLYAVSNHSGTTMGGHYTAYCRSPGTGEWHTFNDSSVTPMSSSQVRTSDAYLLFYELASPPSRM
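USP2 core (10nM final) preincubated 30min RT with compound in 20mM Tris-HCl pH 8.0, 2mM CaCl2, 2mM beta-mercaptoethanol, 0.05% CHAPS; 25nM Ub-CHOP2 plus 25nM reporter substrate added, fluorescence (Ex485/Em531) read after 60min.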
A number is an active result; i = inactive; ? = inconclusive; nt = no result shown; ! = a repeat was not active. In the library only some 4.8% were active in any assay of this set; here they are far more common. Unless noted, calls follow the shape of the dose curve; as a rule, active = well fitted curve in the direction sought with a large enough effect; inconclusive = small, poorly fitted or top-dose-only effect, or another doubt; inactive = no such curve, though single readings can be large; an effect the other way counts as inactive or inconclusive.

SMILES	IL-1B inflam inh	ATXN2 expr inh	ATXN viability	USP1-UAF1 inh	USP2a inh
COc1ccc(OC)c2c1C(=O)c1ccccc1C2=O	i	i	i	31.6µM	?
Cc1cc(=O)[nH]c2ccccc12	i	i	i	i	i
NC(=O)c1ccc(NC(=O)COC(=O)c2ccc(Br)c(S(=O)(=O)N3CCOCC3)c2)cc1	-60.2	i	i	i	nt
Cc1csc2c(N3CCC(C(=O)O)CC3)ncnc12	i	nt	i	i	i
O=C(O)C1CCCCC1C(=O)NCCc1ccc(Cl)cc1 (centres undefined)	-63	i	i	i	i
Cc1csc(NC(=O)c2ccc(Cn3nc(C)c(Br)c3C)o2)n1	-73	i	i	i	i
O=C(CN1Cc2ccccc2OC(c2ccccc2)C1)NCc1cccnc1 (centres undefined)	nt	nt	i	nt	nt
O=C1[C@@H](Oc2ccccc2)[C@@H](c2ccccc2)N1c1ccccc1	i	i	i	i	i
NC(=S)N/N=C1/CCSc2ccc3ccccc3c21	-94.8	i	i	i	i
C=C1C(=O)O[C@@H]2[C@H]1[C@@H](OC(=O)/C(C)=C/C)C/C(C)=C\C(=O)/C=C(\C)[C@@H]2O	-102	6.3µM	10µM	?	i
COc1ccc(S(=O)(=O)Nc2ccc3c(c2)C(=O)N([C@H](C)CO)C[C@H](C)[C@@H](CN(C)C(=O)Nc2ccc(C(F)(F)F)cc2)O3)cc1	i	i	?	i	i
CCOCCCNC(=O)c1ccc(CN2CCc3ccccc3C2)cc1	i	nt	?	i	nt
O=C(O)c1cccc(CN2C(=O)S/C(=C/c3ccccc3[N+](=O)[O-])C2=O)c1	-82	i	i	?	i
COc1cccc(CN(C(=O)Cc2c[nH]c3ccccc23)C(C(=O)NC2CCCCC2)c2ccc(C)o2)c1 (centres undefined)	-68	?	?	i	i
COc1ccc(-c2nc(CSCC(=O)N3CCN(c4cccc(C)c4C)CC3)c(C)o2)cc1OC	nt	?	32µM	i	nt
CC(C)CC(=O)Nc1ccc(Nc2ccccc2)cc1	i	i	i	i	i
Cc1ccc2c(C)c(C(=O)N3CCN(c4cnccn4)CC3)oc2c1C	-63	i	?	i	i
Cc1cccn2c(=O)c3cc(C#N)c(=NC(=O)c4ccccc4)n(Cc4ccco4)c3nc12	-76!	i	i	i	nt
O=C(Nc1ccc(N2CCN(C(=O)c3ccccc3)CC2)cc1)c1ccc2c(c1)OCCO2	-94	?	?	i	i
CCc1nc2ccc(C(=O)Nc3cc(-c4ccccc4)ccc3OC)cn2c1N(C)Cc1nccs1	-80	i	?	nt	nt
COc1cccc(CNCc2cccn2-c2nnc(N3CCN(c4ccccc4)CC3)s2)c1	nt	?	i	i	nt
COc1ccc(S(=O)(=O)N2CCCCC2)cc1NC(=O)c1ccc(N2CCCC2=O)cc1	i	i	i	i	i
COc1cc(Cl)c(C)cc1NC(=O)CNC(C)c1ccccc1OC (centres undefined)	i	?	i	i	i
COc1ccc(-c2cnc(SCC(=O)Nc3cc(C)on3)n2Cc2ccco2)cc1	i	i	i	i	i
Cn1c(CNC(=O)c2ccc3c(c2)OCO3)nnc1SCC(=O)Nc1ccc(F)cc1F	i	i	i	i	i
SMILES	IL-1B inflam inh	ATXN2 expr inh	ATXN viability	USP1-UAF1 inh	USP2a inh
COc1ccc(/C=C2\CN(Cc3ccccc3)C/C(=C\c3ccc(OC)c(O)c3)C2=O)cc1O	-99.5	3.98µM	?	i	i
CCOC(=O)N1CCN(Cc2ccc(OCC(O)CN3CCCCC3)cc2)CC1 (centres undefined)	i	i	?	i	i
Cc1cccc(-n2c3nc(=O)[nH]c(=O)c-3cc3cc([N+](=O)[O-])ccc32)c1	-101	i	?	?	i
COc1ccc(OC)c(N/C=C/C(=O)c2ccccc2)c1	i	i	i	i	i
CCOc1ccc(NC(=O)C2Cc3ccccc3N2C(=O)c2ccccc2)cc1 (centres undefined)	nt	i	i	i	nt
COc1cc(Br)cc(CNc2ccc(F)c([N+](=O)[O-])c2)c1O	-94.7	i	i	i	i
CCOC(=O)COc1ccc2nsnc2c1	i	i	i	i	i
O=[N+]([O-])c1cc(S(=O)(=O)C(F)(F)F)ccc1Sc1nc2ccccc2s1	-121	?	?	i	i
C=CCN=C1N[C@@H](c2cccc(C(F)(F)F)c2)C(C(=O)OC)=C(C)N1CC	i	i	i	i	i
CCc1c(-c2ccccc2)nc2sc3c(c2c1N)CCCC3	-84	?	i	i	i
COc1ccc(NC(=O)Cn2ncc(Cl)c(Cl)c2=O)cc1S(=O)(=O)N1CCOCC1	-54	?	?	i	i
CCOC(=O)c1c(NC(=O)COC(=O)CCNS(=O)(=O)c2ccccc2)sc(C(=O)NC)c1C	i	i	?	i	nt
CO[C@H]1[C@H](NC(=O)c2cccc(F)c2)c2ccccc2C12CCN(Cc1ccco1)CC2	nt	nt	i	nt	nt
CCN(CC)CCn1c(=N)n(CC(O)c2ccc(OC)c(OC)c2)c2ccccc21 (centres undefined)	i	i	?	i	i
O=C(NCc1ccc(N2CCCC2=O)cc1)c1cc(COc2c(F)cccc2F)on1	i	i	i	i	i
COc1ccc(Cl)cc1NC(=O)CN(C)C(=O)CCC(=O)c1cc(C)sc1C	-53	i	i	i	i
Nc1nc(Cl)nc(N(c2ccccc2)c2ccccc2)n1	i	i	i	i	i
CCOC(=O)c1c(NC(=O)CCl)sc(CN(C)C)c1-c1ccccc1	-98	?	nt	i	i
Cc1[nH]c2ccc(C(=O)OC(C)C(=O)N(C)C3CCCCC3)cc2c1C (centres undefined)	-80.6	i	i	i	i
COc1ccc(-c2oc3ncnc(NCCCN(C)C)c3c2-c2ccc(OC)cc2)cc1	-64	?	?	i	i
Clc1cccc(CN2CCC3CC2c2cc(N4CCCCC4)ccc23)c1 (centres undefined)	i	i	i	i	nt
O=C(O)CSc1cccc2cccnc12	i	i	i	i	i
O=C(O)CCC1(CCC(=O)O)CCCC(CCC(=O)O)(CCC(=O)O)C1=O	i	i	i	i	nt
COc1ccc(/C=C2\SC(=S)N(CCC(=O)N3CCCCC3)C2=O)cc1	i	i	i	i	i
Clc1cccc(Cl)c1CNCCCSc1ncccn1	i	nt	i	i	i
SMILES	IL-1B inflam inh	ATXN2 expr inh	ATXN viability	USP1-UAF1 inh	USP2a inh
COc1ccc(C(=O)c2sc(Nc3ccccc3)nc2N)cc1	-77	i	i	i	i
Cc1ccc(C(=O)OC(C)C(=O)NC2CCCCC2)cc1S(=O)(=O)N1CCCCC1 (centres undefined)	i	nt	?	i	i
C[C@H](NC(=O)c1nc[nH]c1C(=O)N[C@@H](CCCCNC(=O)OC(C)(C)C)C(=O)OC(C)(C)C)c1ccccc1	-52	?	?	?	i
Cc1ccc(CN(Cc2ccccn2)C(=O)Nc2ccc(C)c(C)c2)cc1	-57.9	i	i	i	i
N#C/C(=C1\SCC(c2ccccc2Cl)S1)n1ccnc1 (centres undefined)	nt	i	i	nt	nt
COc1ccc(N2CCN(C(CNC(=O)C(=O)NCCCN(C)C)c3cccnc3)CC2)cc1 (centres undefined)	nt	i	i	i	nt
CC1CCN(c2ccc(NC(=O)c3ccc([N+](=O)[O-])o3)cc2)CC1	-109	i	?	i	i
